From PubChem BioAssay
The list is not random: actives were taken first. Their share in the collection is about 7.9%.
HCMV inh: blocks human cytomegalovirus replication. HFF cells, HCMV-luciferase reporter, 72 h; active compounds read low. activity change, negative = inhibition, % at 57.5 µM. 410,000 compounds, 4.5% hits; in the data active = activity change below about -60%; inconclusive = no clear call, values can overlap the other calls; inactive = above about -39%
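HFF cells seeded 16 h at 37C, treated with compounds, infected with luciferase-reporter HCMV at MOI 1 PFU/cell; luciferase read at 72 h post infection, normalized to buffer-only and Salinomycin controls.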
FMDV inh: blocks foot and mouth disease virus. FMDV antiviral cell-based qHTS. Potency, µM (titrated, usually from 57.9 µM), actives largely listed as inhibitors. 410,000 compounds, 1.2% hits. AID 1159524; calls by dose curve; tested in HEK293T cells; also: read-out not given here; nearly all actives have a fitted effect of over 45% in size
Marburg entry inh: Marburg virus entry inhibition; Marburg virus pseudotyped entry inhibition, cell reporter; 300,000 compounds, 1.8% hits; Potency, µM (series often up to 37.8 µM), most hits filed as inhibitors; calls by dose curve; tested in HEK293 cells
LASV entry inh: inhibitors of Lassa virus binding or cell entry. Potency, µM (titrated, usually from 37.9 µM), hits mostly inhibitors. Lassa virus pseudotype entry inhibition, cell reporter. 300,000 compounds, 1.2% hits; calls by dose curve; tested in HEK293 cells; also: nearly all actives have a fitted effect of over 50% in size
HCV inh: blocks hepatitis C virus; Huh7.5.1 HCVcc-Cre infection, luciferase reporter, 44 h; Potency, µM (top dose mostly 41.8 µM), usual class: inhibitors; 340,000 compounds, 3.4% hits; AID 651820; active = well fitted inhibition curve with a large enough effect; inconclusive = small, poorly fitted or top-dose-only effect, or another doubt; inactive = no such curve, though single readings can be large or run the other way
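Compounds are dispensed onto cells plated 4 h earlier at 1,000 per well, with HCVcc-Cre virus (about 0.5 moi) added next. Following 44 h of culture, luminescent signal is measured for 15 sec after 15 min with substrate at room temperature.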
A number is an active result; . = inactive; ? = inconclusive; / = not tested or not shown.

SMILES	HCMV inh	FMDV inh	Marburg entry inh	LASV entry inh	HCV inh
COc1ccc2c(c1)CCc1cnc(-n3ncc(C(=O)NCC(C)(C)CN(C)C)c3C)nc1-2	/	.	/	/	/
CC(C)CCCC(C)C1CCC2C3CC=C4CC(=O)CC[C@@]4(C)C3CC[C@@]12C (some centres undefined)	/	.	/	/	/
COc1ccc2[nH]cc(CCN=C(NC(=O)c3ccccc3F)Nc3nc(C)cc(C)n3)c2c1	-66	.	?	?	/
O=C(c1ccco1)N1CCN(c2nc3ccccc3n3nnnc23)CC1	.	.	.	.	.
COCC1CCCN(C(=O)c2cc(COc3ccc4ncccc4c3)on2)C1 (centres undefined)	-85	?	?	?	1µM
COc1cccc(CN2CCN(C3CCN(c4ccccc4C)CC3)CC2CCO)c1 (centres undefined)	.	.	/	/	.
CC1(C)CN(CCc2ccccc2)C(=O)[C@@H]1CC(=O)Nc1ccccc1	/	/	/	.	/
COc1ccc2c(c1)O[C@H](c1ccc3c(c1)OCO3)[C@@H](OC(=O)Nc1ccc(C)c(Br)c1)C2=O	/	/	.	?	/
CCS(=O)(=O)Nc1c(C(=O)O)[nH]c2ccccc12	-108	.	.	.	.
COCCn1c(N)c(C#N)c2nc3ccccc3nc21	.	.	.	.	.
O=C(NCC(c1ccco1)N1CCCC1)c1ccc(Cl)c(S(=O)(=O)N2CCc3ccccc32)c1 (centres undefined)	?	?	11.2µM	?	4.47µM
Cc1noc(C)c1CSCC(=O)Oc1ccc(N(C)S(=O)(=O)c2ccccc2)cc1	.	.	.	.	.
COCC(=O)Nc1cc(C(=O)NC2C3CC4CC2CC(O)(C4)C3)cc2nc(-c3ccccc3)n(C)c12 (centres undefined)	/	.	/	/	/
O=C(O)[C@@H]1CC(=O)n2c(nc3ccccc32)S1	/	/	.	/	/
COc1ccc(NC(=O)[C@@H]2CC=C[C@@H]3CCN(Cc4ccc(Cl)c(Cl)c4)C(=O)[C@@H]32)cc1	?	.	/	/	0.562µM
COc1ccc(C(C)=O)cc1COC(=O)c1cccnc1Cl	.	.	.	.	11.2µM
N#C[C@@H](c1ccccc1)C1CCN(C(=O)c2ccco2)CC1	.	/	/	/	/
COc1ccc(N(CC(=O)NC2CC3CCC2C3)S(=O)(=O)c2ccc(C)cc2)cc1Cl (centres undefined)	.	.	/	/	/
CCOc1ccc(-c2c[n+]3c(n2-c2ccccc2)CCCCC3)cc1	-97.9	?	?	?	?
COc1cc(/C=C2\C(=O)NC(=O)N(c3ccccc3)C2=O)cc(OC)c1O	.	.	.	.	.
Cc1ccc(S(=O)(=O)c2nnn3c2nc(N2CCN(c4ccccc4F)CC2)c2ccccc23)cc1C	.	.	/	.	/
C(=N\Nc1ccccc1)/c1nc2ccccc2s1	.	.	/	/	.
CCOC(=O)c1c(S(=O)(=O)NCC(=O)Nc2cccc(SC)c2)c(C)n(C)c1C	.	.	/	.	/
CCCCNc1c(-c2ccc(SC(C)CC)cc2)nc2ccccn12 (centres undefined)	.	?	/	/	22.4µM
COc1ccccc1/C=N/N1CCN(c2ccc(Cl)cc2)CC1	.	.	/	/	.
SMILES	HCMV inh	FMDV inh	Marburg entry inh	LASV entry inh	HCV inh
CCOC(=O)c1cccc(NC(=O)c2cc3c(Cl)nc4ccc(C)cc4c3s2)c1	.	.	.	.	/
COc1cc([C@@H]2CC=C(C(=O)O)CN2S(=O)(=O)c2ccc(C)cc2)cc(OC)c1OC	.	.	/	/	.
Cc1cccc(CNC(=O)c2cc3cc(S(=O)(=O)N4CCCCC4)ccc3n2C)c1	.	.	/	.	/
N#Cc1c(Nc2ccccc2)[n+]([O-])c2ccc(Cl)cc2[n+]1[O-]	?	.	?	3.16µM	2.82µM
COc1cc2c(cc1OC)C(C)N(C(=O)c1cc3c(C)cc(C)cc3[nH]1)CC2 (centres undefined)	.	.	3.2µM	?	22µM
CC[C@]1(C(=O)OC)[C@H]2C(=O)N(Cc3ccccc3)C(=O)[C@H]2[C@H]2CN=C(SC)N21	.	.	/	/	.
Cc1cccc(-n2ncc3c2CCCC3NC(=O)CCN2CCCO2)c1C (centres undefined)	-76	.	?	?	?
COc1ccc(CN2C[C@]3(CO)OC(CO)C[C@H]3[S+]2(=O)[O-])cc1 (some centres undefined)	/	/	/	.	/
COc1ccc(-n2nc(C(=O)NCC(=O)NC3CCCCCC3)c3ccccc3c2=O)c(OC)c1	.	.	.	.	.
CCn1c(=O)c(=O)n(CC)c2cc(N3CCCCC3)c(NC(=O)c3cccc(OC)c3)cc21	.	.	.	.	/
CNC(=O)C1Cc2c(-c3ccccc3Oc3ccccc3)ccnc2O1 (centres undefined)	.	.	/	/	/
CC(C)Cn1nc(NC(=O)c2cccs2)c2cc3ccccc3nc21	.	.	/	/	8.91µM
O=C(c1ccc(S(=O)(=O)N2CCOCC2)cc1)N1CCN(c2ccc(F)cc2)CC1	.	.	.	.	.
CCN(CC)c1cc2c(cc1F)c(=O)c(S(=O)(=O)c1cccc(C)c1)cn2C	-64	.	/	.	/
CCC(Sc1nc2ccsc2c(=O)n1Cc1ccc(C(=O)O)cc1)C(=O)Nc1ccc(C)c(Cl)c1 (centres undefined)	.	.	/	/	.
COc1cc2c(cc1OC)C(COc1ccccc1OC)N(C(=O)c1ccccc1OC)CC2 (centres undefined)	-105.6	.	/	.	/
O=C(Nc1cccc(C(F)(F)F)c1)Nc1nnc(N2CCCCCC2)s1	.	.	.	.	/
O=C(Nc1cccnc1)C1(F)C(F)(F)C(F)(F)C(F)(F)C(F)(F)C1(F)F	.	.	?	.	3.2µM
Cc1ccc(C(=O)Nc2ccc3ccccc3n2)cc1	-102	.	?	?	.
CC(=O)c1cn(CC(=O)Nc2ccc(C)cc2C)c2ccccc12	?	?	?	?	5.6µM
O=C(COc1ccc2ccccc2c1)N1c2ccccc2Sc2ccccc21	.	.	?	?	.
Cc1ccccc1-n1c(-c2ccc(Cl)cc2)cnc1SCC(=O)NC1CCS(=O)(=O)C1 (centres undefined)	.	.	.	.	.
CCOC(=O)c1cc(-c2ccc(C)cc2)n(CC(=O)Nc2cc(C)ccc2C)c1C	.	.	.	/	/
CC1CC(C)CN(S(=O)(=O)c2ccc(C(=O)N3CCN(c4ccccc4)CC3)cc2)C1 (centres undefined)	.	/	?	?	10µM
O=C(Cn1c(=O)oc2ccccc21)N(Cc1ccccc1)C1CCS(=O)(=O)C1 (centres undefined)	-101	.	.	.	.
SMILES	HCMV inh	FMDV inh	Marburg entry inh	LASV entry inh	HCV inh
CCCCNC(=S)Nc1cccc2cnccc12	.	.	?	.	10µM
Cc1ccc(CN2CCC(CNc3ncnc4onc(-c5ccc(F)cc5)c34)CC2)cc1	.	.	/	.	/
COc1ccc(-c2sc3cc4c(cc3c2C#CC2(N)CCCCC2)OCO4)cc1	.	.	/	/	22µM
COc1ccc(CCNC(=S)NC2CCN(Cc3ccccc3)CC2)cc1	-72	.	?	.	?
CCCCC12CN3CC(C)(CN(C1)C3c1c[nH]c3ccccc13)C2=O (centres undefined)	.	.	.	?	/
O=C(Nc1cccnc1)Nc1ccc(Br)cc1Cl	.	.	.	.	11µM
CCOc1cccc(C(=O)NC(=S)Nc2cccc(C)c2)c1	-99	.	?	?	.
CCCNc1nc(Nc2ccc(C)cc2)nc(N2CCCC2)n1	/	.	14.6µM	.	10µM
COc1ccc(-n2cc(C(=O)c3cc4ccccc4oc3=O)c(C(C)=O)n2)cc1	-67	.	.	.	.
COc1ccc(NS(=O)(=O)c2ccc(C(=O)N3CCCCCC3)cc2)cc1	-74.4	.	?	?	14.1µM
CCOC(=O)N1C(=O)C[C@H](C(=O)N2CCOCC2)[C@H]1c1ccc(OC)cc1	.	/	/	/	/
COc1ccc(/C=C/CN2CCCC(C(=O)c3ccc(OC)c(F)c3)C2)cc1 (centres undefined)	.	?	10µM	/	?
C[C@]12CC[C@H](O)C[C@@H]1CC[C@@H]1[C@@H]2CC[C@]2(C)C(=O)CC[C@@H]12	.	.	/	/	.
CCOC(=O)C1=C(Cc2ccc(F)cc2)C(=O)c2ccccc2C1=O	.	?	?	?	7.9µM
